Compound activity as filed in PubChem BioAssay.
Gli-Sufu block = Gli-Sufu pathway antagonists, primary screen, luciferase luminescence, Sufu-KO-LIGHT cells, uHTS. Sufu-KO-LIGHT fibroblasts, Gli luciferase reporter luminescence. inhibition, % at 5 µM. 340,000 compounds, 0.74% hits. AID 588413, 2011;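 active means inhibition above about 55%, limit read from the data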
Shn3 inh set2 = reduction of Shn3 3'UTR firefly luciferase signal, primary screen, Schnurri-3 inhibitor project, cell-based, Clone20 osteoblasts, set 2; 360,000 compounds, 0.52% hits; inhibition, % at 12.5 µM; AID 588674, 2011; Clone20 osteoblast Shn3 3'UTR firefly luciferase, 24 h;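 active means mean inhibition of at least 75% with every replicate also reaching 75%; inconclusive means mean inhibition at least 75% but some replicate below; inactive means mean inhibition below 75%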
CSC inhib = cancer stem cell viability inhibitors, primary screen, luminescence | cancer stem cell-like cells viability | inhibition, % at 7.5 µM | AID 2717, 2010 | 300,000 compounds, 1.1% hits; in the data active means inhibition above about 75%; inconclusive means no clear call, values can overlap the other calls; tested in HMLE shEcad cells
PAX8 inh HTS = inhibitors of PAX8-driven TPO luciferase reporter, primary screen, RMG-I cells, single concentration | SteadyGlo, 24 h | inhibition, % at 12.6 µM | 360,000 compounds, 1.2% hits | AID 652154, 2013;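 active means mean replicate inhibition at least 60% with every replicate also reaching 60%; inconclusive means only one of the two criteria is met; inactive means mean below 60% and not all replicates reaching 60%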;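 further: luciferase light reporting Pax8 driven TPO promoter activity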
Beta cell apopt = inhibitors of cytokine-induced beta cell apoptosis, primary screen, luminescence; protection from apoptosis, % (no concentration beside the values); AID 435005, 2010; INS-1E cytokine-induced death, ATP luminescence, 48 h; percent of positive-control rescue, neutral wells zero; 300,000 compounds, 0.8% hits;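 active means Every replicate reaches about 75%, or at least half do and their mean reaches it too, limit read from the data; inconclusive means At least half of replicates reach the limit but their mean does not; inactive means Under half of replicates reach the limit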;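 further: higher means more ATP so stronger rescue from cytokine killing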
Mdm2-MdmX inh = inhibitors of human Mdm2-MdmX association, primary screen, cell-based, luminescence, split luciferase, SaOS-2, uHTS; Protein Mdm4 (Homo sapiens) + E3 ubiquitin-protein ligase Mdm2 (Homo sapiens), …; SaOS-2 split-luciferase Mdm2/MdmX complementation; inhibition, % at 8 µM; 330,000 compounds, 3% hits; AID 485346, 2010;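 active means inhibition of at least 50% at 8 µM in the primary screen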
Mdm2 MdmX conf = Mdm2-MdmX complex disruptors, retested hits, confirmation, luminescence, single concentration; shares compounds with Mdm2-MdmX inh; Mdm2-MdmX binding, luminescent assay; inhibition, % at 8 µM; 10,000 compounds, 55% hits; AID 489028, 2010; in the data active means inhibition above about 40%
FLuc counter = full-length luciferase signal inhibition, confirmation, counter-screen for Mdm2/MdmX interaction inhibitor project, cell-based, single concentration, SaOS-2. shares compounds with Mdm2-MdmX inh. 6,200 compounds, 77% hits. inhibition, % at 8 µM. SaOS-2 full-length luciferase counterscreen, luminescence;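 active means mean inhibition at 8 µM reaching about 37%, which flags the compound as non-specific, limit read from the data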;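 further: p53-null SaOS-2 cells with luciferase driven by a doxycycline-inducible promoter; compound on cells about two nights before reading with doxycycline added after day one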
Hits are given with their value; - = inactive; ? = inconclusive; . = no result given. In the library only some 4% were active in any assay of this set; here they are far more common.

SMILES	Gli-Sufu block	Shn3 inh set2	CSC inhib	PAX8 inh HTS	Beta cell apopt	Mdm2-MdmX inh	Mdm2 MdmX conf	others
CC(=O)Nc1ccc2c(c1)C(=O)N(C)[C@H]1CC[C@@H](CC(=O)NCc3ccccc3)O[C@H]1CO2	.	.	.	-	.	.	.
CO[C@@H]1CN(C)C(=O)c2cc(NS(C)(=O)=O)ccc2OC[C@H](C)N(C)C[C@H]1C	.	.	.	-	.	.	.
COc1ccc([C@@H]2[C@@H]3C(=O)N(C(C)(C)C)C(=O)[C@@H]3[C@]3(Cc4ccc(Cl)cc4)C(=O)N(c4ccc(Br)cc4)C(=O)N23)cc1	-	-	-	-	-	74	91	FLuc counter=-
CNC[C@H]1Oc2ccc(NS(=O)(=O)c3ccc(F)cc3)cc2C(=O)N([C@@H](C)CO)C[C@H]1C	.	.	.	-	.	.	.
Cc1cc(C)c2nc(N(CCCN(C)C)C(=O)C3=COCCO3)sc2c1	-	-	-	-	.	-	.
CCC(=O)N[C@@H]1C=C[C@@H](CC(=O)NCc2cc(F)cc(F)c2)O[C@@H]1CO	.	.	.	-	.	.	.
COC(=O)c1c(NC(=O)COC(=O)c2ccc(C)s2)sc2c1CCCCC2	-	-	-	-	-	52	-
Cc1noc(C)c1NC(=O)Nc1ccc2c(c1)C(=O)N([C@@H](C)CO)C[C@H](C)[C@H](CN(C)Cc1ccc(Cl)c(Cl)c1)O2	.	.	.	-	.	.	.
CCC(=O)Nc1ccc2c(c1)OC[C@H](C)N(CC1CCCCC1)C[C@H](C)[C@@H](OC)CN(C)C2=O	.	.	.	-	.	.	.
C=CCNc1nc(N)c([N+](=O)[O-])c(Nc2ccccc2OC)n1	-	-	-	-	-	59	-
COc1ccc2nc(NC(=O)/C=C/c3ccc4c(c3)OCO4)sc2c1	.	.	-	-	.	83	52	FLuc counter=-
COC(=O)c1c(NC(=O)CN2CCC3(O)CCCCC3C2c2ccc(F)cc2)sc(C)c1C (stereo not given)	-	-	-	-	-	53	-
COc1ccc([C@H]2CC(=O)C=C(c3cc(Cl)ccc3C)C2)cc1	-	-	-	-	-	-	.
CCCNC(=O)Nc1ccc2c(c1)C(=O)N(C)[C@H]1CC[C@H](CC(=O)OC)O[C@@H]1CO2	.	.	.	-	.	.	.
CN1Cc2c(N3CCOCC3)nc3sc(C(=O)c4ccc(Br)cc4)c(N)c3c2CC1(C)C	-	.	102	-	-	91	61	FLuc counter=84
Cc1ccc(C(=O)COc2cc(O)c3c(=O)cc(-c4ccccc4)oc3c2)cc1	-	-	-	-	-	62	-
c1ccc(COc2ccccc2CNC2CCCC2)cc1	-	-	-	-	-	-	.
C[C@@H]1CN([C@H](C)CO)C(=O)c2cc(NC(=O)CCC(F)(F)F)ccc2O[C@@H]1CN(C)Cc1ccc(C(F)(F)F)cc1	.	.	.	-	.	.	.
C=CCn1c(O)c(N=NC(=S)Nc2ccccc2F)c2ccccc21	-	-	-	-	-	75.8	57.0	FLuc counter=50.0
Cc1cc(-n2c(SCC(=O)Nc3ccc(F)c(F)c3)nc3n[nH]c(C)c3c2=N)ccc1Cl	-	-	-	76.6	76.2	93.9	71.5	FLuc counter=41.6
C[C@H](CO)N1C[C@H](C)[C@H](CN(C)Cc2ccc(Oc3ccccc3)cc2)Oc2ccc(NC(=O)c3ccncc3)cc2CC1=O	.	.	.	-	.	.	.
Cc1ccc(/C=C/C(=O)Nc2ccc([N+](=O)[O-])cc2)o1	-	-	-	.	-	-	.
C=CCn1cc(CN2CCC(C(=O)Nc3cccc(-c4cccc(Cl)c4)c3)CC2)c(C)n1	-	-	-	-	-	81	-
COc1cccc(/C=N/NC(=O)c2ccc(=O)[nH]n2)c1O	-	.	-	-	-	-	.
COc1ccc(-c2ccc(C#N)c(OC(=O)c3c(Cl)cccc3Cl)n2)cc1	-	-	-	.	-	64	-
SMILES	Gli-Sufu block	Shn3 inh set2	CSC inhib	PAX8 inh HTS	Beta cell apopt	Mdm2-MdmX inh	Mdm2 MdmX conf	others
O=S1(=O)c2ccc(Br)cc2N2CCC[C@H]2CN1Cc1ccccc1	-	-	.	-	.	52	51	FLuc counter=37
COc1cc(OC)cc(-c2c(-c3cccs3)c3cc(-c4ccc(C(N)=O)cc4)ccc3n2C)c1	-	-	.	-	-	86	-
O=C(O)c1cccc(N2C(=O)C=CC2=O)c1	.	-	.	-	.	.	.
C[C@H]1CN([C@@H](C)CO)C(=O)Cc2cc(NC(=O)CCCCCC(=O)Nc3ccccc3N)ccc2O[C@@H]1CN(C)Cc1ccc(Cl)c(Cl)c1	.	.	.	-	.	.	.
CCOC(=O)c1nc(NCc2ccccc2)c2ccccc2n1	-	-	-	-	-	-	.
COc1cc(OC)c(NC(=O)C(=O)CC(=O)c2ccc(C)cc2C)cc1Cl	-	-	-	-	-	51.5	-	FLuc counter=81.3
COc1ccc(-c2cc(C(=O)N(C)Cc3nc4ccccc4c(=O)[nH]3)c3ccccc3n2)cc1OC	-	-	-	-	-	52	-
Cc1csc(N2CCCC2c2nc3cc(Cl)c(N4CCCCC4)cc3n2CCOCCO)n1 (stereo not given)	-	-	-	-	-	-	.
CNC(=O)c1c(O)c2cccc3c2n(c1=O)CC3	-	-	-	.	-	75.4	54.5	FLuc counter=-
